# Assay outcomes from PubChem.
# Compounds with a hit are over-represented: about 14% of the library has one in this group of screens.
# Sm TGR inh: inhibitors of Schistosoma mansoni thioredoxin glutathione reductase; Q962Y6; purified TGR, DTNB reduction, TNB absorbance 405 nm; Potency, µM (highest dose often 114 µM), for the others: top-dose activity change, negative = inhibition, hits mostly inhibitors; 3% of 360,000 active; AID 485364; also: potency is read from the fitted curve at half-maximal effect; nearly all actives have a fitted effect of over 60% in size
#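 First, TGR (20 nM dispensed) and NADPH were mixed with compound. Second, a 15 min room-temperature incubation followed. Third, further NADPH and then DTNB were added to start the reaction. Finally, TNB absorbance was monitored kinetically.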
# Pf growth 48h: inhibits P. falciparum growth in the first generation, 48 h; AID 504832; Potency, µM (titrated, usually from 28.7 µM), for inactives: at the highest dose activity change, negative = inhibition, most hits filed as inhibitors; 5.9% of 310,000 active; P. falciparum luciferase growth in erythrocytes, 48 h; also: potency is read from the fitted curve at half-maximal effect
#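 First compound was added to culture medium, then infected red cells at 0.1% parasitemia and 2% hematocrit (final). After incubation at 37 C under 5% CO2, luciferase detection reagent was dispensed and light output recorded.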
# Giardia FBPA inh: blocks Giardia fructose-bisphosphate aldolase activity. purified Giardia FBPA. A8B2U2. Potency, µM (top dose mostly 59.6 µM), inactives show at the highest dose activity, negative = inhibition, actives largely listed as inhibitors. 0.71% of 290,000 active; also: potency is read from the fitted curve at half-maximal effect; nearly all actives have a fitted effect of over 55% in size
# Target sequence (A8B2U2 whole entry, looked up): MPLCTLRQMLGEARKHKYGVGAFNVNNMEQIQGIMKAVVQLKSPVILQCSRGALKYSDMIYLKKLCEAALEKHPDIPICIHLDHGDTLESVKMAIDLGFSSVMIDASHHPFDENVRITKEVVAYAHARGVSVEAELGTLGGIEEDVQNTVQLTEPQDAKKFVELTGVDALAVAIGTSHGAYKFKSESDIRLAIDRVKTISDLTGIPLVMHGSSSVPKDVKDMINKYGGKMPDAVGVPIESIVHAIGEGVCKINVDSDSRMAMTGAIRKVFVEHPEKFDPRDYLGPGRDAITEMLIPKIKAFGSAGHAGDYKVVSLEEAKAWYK
#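 Giardia FBPA (40 nM reagent) was preincubated 10 min at RT with compound (up to 57.5 uM final), then substrate plus GAPDH/TPI/NAD/arsenate coupling system with diaphorase/resazurin was added; resorufin fluorescence (525/598 nm) was read after 20 min.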
# Pf growth 96h: P. falciparum growth inhibition at 96 hours. P. falciparum luciferase reporter growth, 96 h. Potency, µM (highest dose often 28.7 µM), without a hit: top-dose activity change, negative = inhibition, actives largely listed as inhibitors. 6.9% of 320,000 active. AID 504834; also: potency is read from the fitted curve at half-maximal effect
#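 Plates of compound plus infected erythrocytes (2% hematocrit, 0.05% parasitemia final) incubate 96 hours, 37 C, 5% CO2. Detection reagent added; reduced luminescence from the parasites' luciferase reporter flags inhibition.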
# HCMV antiviral: inhibitors of human cytomegalovirus | HFF cells, HCMV-luciferase reporter, 72 h; hits give low values | AID 1259415 | activity change, negative = inhibition, % at 57.5 µM | 4.5% of 410,000 active; in the data active = activity change below about -60%; inconclusive = no clear call, values can overlap the other calls; inactive = above about -39%
#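 Screen run at 2 compound doses on HFFs infected with reporter HCMV, MOI 1 PFU/cell. Luciferase activity from cell lysates at 72 h post infection gave inhibition relative to buffer-only and Salinomycin wells.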
# * = called active by the depositor; ? = inconclusive; / = no result given; + = active, no number. Unless noted, calls follow the shape of the dose curve; as a rule, active = well fitted curve in the direction sought with a large enough effect; inconclusive = small, poorly fitted or top-dose-only effect, or another doubt; inactive = no such curve, though single readings can be large; an effect the other way counts as inactive or inconclusive. % is scaled to controls: 0 for no effect and ±100 for the full control effect.
SMILES,Sm TGR inh,Pf growth 48h,Giardia FBPA inh,Pf growth 96h,HCMV antiviral
COc1ccc(C)cc1NC(=O)C1CCN(C(=O)c2ccc(C(C)(C)C)cc2)CC1,-5%,?,0%,13%,30
COc1ccccc1CCC(=O)Nc1ccc(OC)c(S(=O)(=O)N2CCOCC2)c1,-23%,-8%,/,?,0
CC(C)CCn1cnc2c1c(=O)n(C)c(=O)n2C,-1%,-18%,3%,-9%,-21
Cc1ccc(N=C2NC(=O)/C(=C\c3ccsc3)S2)c(C)c1,6%,-28%,-3%,-23%,-72*
COc1ccccc1NS(=O)(=O)c1cccc(C(=O)N/N=C/c2c(CO)cnc(C)c2O)c1,-19%,12µM*,/,?,-9
O=C(Nc1ccccc1C(F)(F)F)c1ccccn1,-2%,8%,-21%,-9%,-22
CNC(=S)N(C1=NCC(c2ccc([N+](=O)[O-])cc2)S1)c1ccccc1 (centres undefined),68%,-33%,-11%,13µM*,33
CCOc1ccc(OCc2ccc(C(=O)NCc3cccnc3)o2)cc1,-8%,0%,/,?,33
Cc1[nH]n(C(C)(C)C)c(=O)c1Sc1ccccc1,2%,-11%,-27%,12µM*,-20
COc1ccc(N2CCc3c(C)nc4c(OC)cc(OC)cc4c32)c(OC)c1,4%,?,-12%,15µM*,-20
CCN1CCN(c2c(S(=O)(=O)c3ccc(C)c(C)c3)cnc3ccc(F)cc23)CC1,-7%,?,1%,2.3µM*,-17
Cc1ccc(-c2csc3ncnc(NS(=O)(=O)c4ccc(Cl)cc4)c23)cc1,4%,6%,-3%,?,?
CCCCn1c(NC(=O)c2ccccc2)c(C#N)c2nc3ccccc3nc21,-15%,5.9µM*,?,/,-67*
Cc1ccc(OC(C)C(=O)N2CC(=O)Nc3ccccc32)c(C)c1 (centres undefined),0%,-15%,1%,?,33
Oc1cccc(CN2CCCCC2)c1,-7%,-10%,5%,?,/
Cc1c[nH]c(=O)n(CCCN2CCN(c3ccccc3OCC(F)(F)F)CC2)c1=O,/,/,12%,/,/
COc1ccc(NC(=O)/C=C/c2cc(OC)c(OC)c(OC)c2)cn1,45µM*,3%,1%,18%,-32
COC(=O)N1CCC[C@@]2(CCN(Cc3cc(C(F)(F)F)cc(C(F)(F)F)c3)C2)C1,/,/,0%,/,/
CC(C)C[C@H](NC(=O)OC(C)(C)C)c1nnc(SCc2cccc(F)c2)o1,11%,?,-15%,10µM*,-18
CSC(=NC#N)N1CCN(C(c2ccccc2)c2ccccc2)CC1,?,?,4%,?,1
CC(=O)NS(=O)(=O)c1ccc(NC(=O)/C=C/c2ccc(C)o2)cc1,/,5%,-20%,4.7µM*,-4
Cc1cc(C)c(C#N)c(SCCN2CCCCC2)n1,1%,8%,1%,-11%,-96*
CCc1cc(=O)oc2c3c(cc(OCC(=O)NCc4ccco4)c12)OC(C)(C)CC3,-1%,32%,-4%,?,/
CCOC(=O)[C@]12Cc3cc(C)ccc3[C@H]1N(C1CCCCC1)C(=O)c1ccccc12,/,/,/,/,-103*
Cc1ccc(NC(=O)c2cccc(C(=O)Nc3ccc(C)c(C)c3)n2)cc1C,5%,?,2%,?,32
SMILES,Sm TGR inh,Pf growth 48h,Giardia FBPA inh,Pf growth 96h,HCMV antiviral
O=C(Nc1ncnc2c1ncn2[C@@H]1O[C@@H]2COP(=O)(O)O[C@H]2[C@H]1O)c1ccccc1,/,/,-1%,/,/
O=[N+]([O-])c1cc2c(ccc3occc32)o1,/,/,/,/,-73*
CCc1noc(C)c1C(=O)NNC(=O)c1ccc(N(CC)CC)cc1,-15%,?,/,?,-13
COC(=O)c1c(NC(=O)C2c3ccccc3Oc3ccccc32)sc(C)c1C,3%,19%,0%,?,10
O=C(N=C1SC2CS(=O)(=O)CC2N1c1ccc(F)c(Cl)c1)C1CCCO1 (centres undefined),-10%,26%,/,32%,9
O=C(C1CCC(CNc2c(N3CCCCC3)c(=O)c2=O)CC1)N1CCc2ccccc2C1 (centres undefined),-11%,9.3µM*,3%,-44%,23
COc1cccc(-c2csc(N3CCN(C(=O)Nc4ccc(Cl)cc4)CC3)n2)c1,0%,?,-11%,25%,?
